Inconclusive results are not listed. Activity calls are given as the source filed them. Unless noted, the call rests on the fitted dose curve; in most records, active means well fitted curve in the direction sought with a large enough effect in the repeat runs; inconclusive means weak or mixed curves; inactive means no such curve, though single readings can be large; an effect the other way counts as inactive or inconclusive.
What was measured:
[1] = target: Peroxisome proliferator-activated receptor delta (Homo sapiens) (UniProt Q03181); test: qHTS assay to identify small molecule agonists of the peroxisome proliferator-activated receptor delta (PPARd) signaling pathway (AID 743212; calls by dose curve)
Peroxisome proliferator-activated receptor delta (Homo sapiens), sequence (Q03181 whole entry, looked up): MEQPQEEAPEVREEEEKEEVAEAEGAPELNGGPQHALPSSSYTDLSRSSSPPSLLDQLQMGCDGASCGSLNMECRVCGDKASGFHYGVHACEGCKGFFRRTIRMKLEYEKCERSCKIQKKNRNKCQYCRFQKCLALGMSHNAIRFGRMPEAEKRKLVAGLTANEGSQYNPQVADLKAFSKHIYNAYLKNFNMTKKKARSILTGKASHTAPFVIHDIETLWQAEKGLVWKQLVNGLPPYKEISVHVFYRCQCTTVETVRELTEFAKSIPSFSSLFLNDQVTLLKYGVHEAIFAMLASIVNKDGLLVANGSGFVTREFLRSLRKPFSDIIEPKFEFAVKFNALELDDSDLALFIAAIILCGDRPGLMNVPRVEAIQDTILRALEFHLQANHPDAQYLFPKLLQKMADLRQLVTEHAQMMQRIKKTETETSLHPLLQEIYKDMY
Method in brief: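 Quantitative high-throughput agonist screen in a HEK293H beta-lactamase reporter line under UAS control. Compounds in DMSO, at 37 C. Fluorescence read after 2 h with FRET substrate at room temperature.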

[2] = qHTS assay to identify small molecule antagonists of the peroxisome proliferator-activated receptor delta (PPARd) signaling pathway - cell viability counter screen (AID 743213); further: nearly all actives have a fitted effect of over 50% in size
Method in brief: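 Cytotoxicity counter screen: CellTiter-Glo luminescence read 30 min after addition, in the same wells as the reporter assay. There, PPARd UAS-bla HEK293H cells (3000/well) were treated 17 h at 37 C with compound and 300 nM L165041.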

[3] = target: Peroxisome proliferator-activated receptor delta (Homo sapiens) (UniProt Q03181); test: qHTS assay to identify small molecule antagonists of the peroxisome proliferator-activated receptor delta (PPARd) signaling pathway (AID 743215; active means well fitted inhibition curve with a large enough effect in the signal ratio in the repeat runs, not every such curve was filed as active; the % refers to the signal ratio;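 further: cells stimulated with agonist L165041 at 300 nM final during compound exposure; series mostly up to about 62 µM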)
Method in brief: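 Antagonist-mode beta-lactamase reporter screen: HEK293H cells with UAS-bla under PPARd control, stimulated by 300 nM L165041 (final) alongside test compound for 17 h at 37 C, then FRET fluorescence after 2 h substrate incubation.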

[4] = qHTS assay to identify small molecule agonists of the farnesoid-X-receptor (FXR) signaling pathway - cell viability counter screen (AID 743218); further: nearly all actives have a fitted effect of over 45% in size
Method in brief: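 In GeneBLAzer FXR-UAS-bla HEK 293T cells, compounds act for 16 h at 37 C. Cell viability is then scored in the reporter wells by CellTiter-Glo, 30 min at RT, luminescence.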

[5] = qHTS assay to identify small molecule antagonists of the farnesoid-X-receptor (FXR) signaling pathway - cell viability counter screen (AID 743221; active means well fitted cell-killing curve with a large enough effect in the repeat runs, not every such curve was filed as active; further: nearly all actives have a fitted effect of over 50% in size)
Method in brief: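 In GeneBLAzer FXR-UAS-bla HEK 293T cells stimulated with 50 uM chenodeoxycholic acid (final), compounds acted for 16 h at 37 C. Viability was assessed afterwards by CellTiter-Glo luminescence.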

[6] = target: Vitamin D3 receptor (Homo sapiens) (UniProt P11473); test: qHTS assay to identify small molecule agonists of the vitamin D receptor (VDR) signaling pathway (AID 743222; calls by dose curve)
Vitamin D3 receptor (Homo sapiens), sequence (P11473 whole entry, looked up): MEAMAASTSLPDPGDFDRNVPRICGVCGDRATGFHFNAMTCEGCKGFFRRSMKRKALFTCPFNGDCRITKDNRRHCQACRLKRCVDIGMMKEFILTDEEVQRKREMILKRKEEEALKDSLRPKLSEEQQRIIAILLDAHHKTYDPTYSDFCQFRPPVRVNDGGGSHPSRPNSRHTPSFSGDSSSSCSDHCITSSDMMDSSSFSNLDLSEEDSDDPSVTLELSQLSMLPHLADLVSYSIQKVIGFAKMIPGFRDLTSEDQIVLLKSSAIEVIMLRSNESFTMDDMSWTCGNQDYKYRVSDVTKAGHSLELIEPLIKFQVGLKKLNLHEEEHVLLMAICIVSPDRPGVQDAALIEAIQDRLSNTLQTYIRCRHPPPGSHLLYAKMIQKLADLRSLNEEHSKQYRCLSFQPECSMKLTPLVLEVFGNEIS
Method in brief: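 Agonist activity measured in VDR-bla reporter cells. Exposure 16 h, 37C, 5% CO2; detection by B/G FRET substrate, 2 h RT.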

[7] = target: Vitamin D3 receptor (Homo sapiens) (UniProt P11473); test: qHTS assay to identify small molecule antagonists of the vitamin D receptor (VDR) signaling pathway (AID 743223; active means well fitted inhibition curve with a large enough effect in the signal ratio in the repeat runs, not every such curve was filed as active; the % refers to the signal ratio)
Method in brief: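 Agonist 1alpha,25-dihydroxyvitamin D3 (3 nM in well) was added with each compound to VDR-bla cells preincubated 4 h. Cells stood 16 h at 37C, then FRET substrate 2 h at room temperature; fluorescence intensity recorded.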

[8] = qHTS assay to identify small molecule agonists of the vitamin D receptor (VDR) signaling pathway - cell viability counter screen (AID 743224); further: series mostly up to about 63 µM; nearly all actives have a fitted effect of over 50% in size
Method in brief: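 VDR-bla cell line, quantitative HTS format; 16 h compound incubation (37C, 5% CO2); ATP-based CellTiter-Glo luminescence measured in the reporter assay wells.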

[9] = target: Bile acid receptor (Homo sapiens) (UniProt Q96RI1); test: qHTS assay to identify small molecule antagonists of the farnesoid-X-receptor (FXR) signaling pathway (AID 743217; active means well fitted inhibition curve with a large enough effect in the signal ratio in the repeat runs, not every such curve was filed as active; the % refers to the signal ratio)
Bile acid receptor (Homo sapiens), sequence (Q96RI1 whole entry, looked up): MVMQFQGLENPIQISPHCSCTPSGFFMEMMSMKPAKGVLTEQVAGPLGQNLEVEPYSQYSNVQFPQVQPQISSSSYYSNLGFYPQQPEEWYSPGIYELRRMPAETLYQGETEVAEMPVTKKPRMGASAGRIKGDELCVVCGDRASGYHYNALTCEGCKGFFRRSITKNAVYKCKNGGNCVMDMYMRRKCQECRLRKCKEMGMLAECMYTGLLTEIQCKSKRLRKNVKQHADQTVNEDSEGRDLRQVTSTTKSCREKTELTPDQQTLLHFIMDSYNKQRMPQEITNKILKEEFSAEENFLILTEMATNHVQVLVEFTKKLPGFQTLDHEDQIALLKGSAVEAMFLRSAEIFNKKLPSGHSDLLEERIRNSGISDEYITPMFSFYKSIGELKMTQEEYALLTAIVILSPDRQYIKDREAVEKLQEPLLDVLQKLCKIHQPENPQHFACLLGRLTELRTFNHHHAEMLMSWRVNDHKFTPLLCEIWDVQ
Method in brief: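 Beta-lactamase reporter under UAS control in HEK 293T cells; compound exposure 16 h at 37 °C in the presence of chenodeoxycholic acid (50 uM final); signal from B/G FRET substrate after 2 h at room temperature.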

[10] = target: Bile acid receptor (Homo sapiens) (UniProt Q96RI1); test: qHTS assay to identify small molecule agonists of the farnesoid-X-receptor (FXR) signaling pathway (AID 743220; active means well fitted activation curve with a large enough effect in the signal ratio in the repeat runs, not every such curve was filed as active; the % refers to the signal ratio)
Method in brief: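 Beta-lactamase reporter under UAS control in GeneBLAzer FXR HEK 293T cells (5000/well) measured with LiveBLAzer FRET substrate after 2 h at room temperature. Compound exposure lasted 16 h at 37C.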

Measured: Potency

C=C1CC[C@@]2(O)[C@H]3Cc4ccc(O)c5c4[C@@]2(CCN3CC2CC2)[C@H]1O5
inactive: [1] | [2] | [3] | [4] | [5] | [6] | [7] | [8]

CCOc1cc(OP(=S)(OC)OC)nc(CC)n1
inactive: [1] | [2] | [3] | [4] | [5] | [6] | [8]

CCOP(=O)(CN(CCO)CCO)OCC
inactive: [1] | [2] | [3] | [4] | [5] | [6] | [7] | [8]

C[N+]1(C)CCCCC1
inactive: [1] | [2] | [3] | [4] | [5] | [6] | [7] | [8]

CCC1(c2cccc(O)c2)CCCCN(C)C1 (centres undefined)
inactive: [1] | [2] | [3] | [4] | [5] | [6] | [7] | [8]

COc1ccccc1OC
inactive: [1] | [2] | [3] | [4] | [5] | [6] | [8]

CCC1(c2ccccc2)C(=O)N(COC)C(=O)N(COC)C1=O
inactive: [1] | [2] | [3] | [4] | [5] | [6] | [7] | [8]

CCC1(c2ccccc2)CCC(=O)NC1=O (centres undefined)
inactive: [1] | [2] | [3] | [4] | [5] | [6] | [7] | [8]

COC[C@@H](NC(C)=O)C(=O)NCc1ccccc1
inactive: [1] | [2] | [3] | [4] | [5] | [6] | [8]

CCOC(=O)CC(SP(=S)(OC)OC)C(=O)OCC (centres undefined)
inactive: [1] | [2] | [3] | [4] | [5] | [6] | [7] | [8]

C=CC(=O)OCCN(C)C
inactive: [1] | [2] | [3] | [4] | [5] | [6] | [8]

C=CCc1cc(OC)c2c(c1)OCO2
inactive: [1] | [2] | [3] | [4] | [5] | [6] | [7] | [8]

O=c1[nH]c2ccccc2o1
inactive: [1] | [2] | [3] | [4] | [5] | [6] | [8]

CCOC(=O)N(C)N=O
inactive: [1] | [2] | [3] | [4] | [5] | [6] | [7] | [8]

c1ccc2c(c1)CCNC2
inactive: [1] | [2] | [3] | [4] | [5] | [6] | [7] | [8]

OCC(Cl)CCl (centres undefined)
inactive: [1] | [2] | [3] | [4] | [5] | [6] | [7] | [8]

O=c1[nH]c2ccccc2n1C1CCNCC1
inactive: [1] | [2] | [3] | [4] | [5] | [6] | [7] | [8]

CN(C)C1CCCCC1
inactive: [1] | [2] | [3] | [4] | [5] | [6] | [7] | [8]

CS(=O)(=O)c1ccc(C(=O)C2C(=O)CCCC2=O)c(Cl)c1COCC(F)(F)F
inactive: [1] | [2] | [3] | [4] | [5] | [6] | [7] | [8]

ClCCN1CCCC1
inactive: [1] | [2] | [3] | [4] | [5] | [6] | [7] | [8]

COC(=O)c1ccc(CBr)cc1
inactive: [1] | [2] | [3] | [4] | [5] | [6] | [7] | [8]

CCN(CCO)CCO
inactive: [1] | [2] | [4] | [5] | [7] | [8]

COP(=O)(OC)O/C(C)=C/C(=O)N(C)C
inactive: [1] | [2] | [5] | [6] | [7] | [8]

CC(Cc1ccccc1)NCCn1cnc2c1c(=O)n(C)c(=O)n2C (centres undefined)
inactive: [1] | [2] | [4] | [5] | [7] | [8]

C[C@@H](N)[C@@H](O)c1ccccc1
inactive: [1] | [4] | [5] | [8]

Cc1ccc(Cl)c(O)c1
inactive: [1] | [3] | [9] | [4] | [10] | [5] | [6] | [8]

C=CC=O
inactive: [1] | [4] | [5] | [6] | [7]

COc1cccc(C=O)c1
inactive: [1] | [2] | [4] | [5] | [6] | [8]

N=C(N)[Se]
inactive: [1] | [3] | [4] | [5] | [6] | [7] | [8]

CCSC(=O)Cl
inactive: [2] | [9] | [4] | [10] | [5] | [6] | [8]

O=C(Cl)C(Cl)(Cl)Cl
inactive: [1] | [3] | [9] | [4] | [10] | [5] | [6] | [7] | [8]

CCC(CC)(CNC(=O)CCCO)c1cccc(OC)c1
inactive: [1] | [2] | [4] | [5] | [7] | [8]

ClCCCCl
inactive: [1] | [9] | [4] | [10] | [5] | [6] | [7] | [8]

O=P(O)(O)c1ccccc1
inactive: [1] | [2] | [4] | [5] | [6] | [7] | [8]

CC(C)(N)Cc1ccc(Cl)cc1
inactive: [1] | [3] | [4] | [5] | [6] | [8]

COc1cc(CC(C)N)cc(OC)c1OC (centres undefined)
inactive: [2] | [3] | [4] | [5] | [8]

Reference: PubChem BioAssay (Tox21)
